Experimental findings from PubChem BioAssay AID493078 (National Center for Advancing Translational Sciences (NCATS), 2011) are described below.

Some of the results follow. Records with an inconclusive call do not appear. Unmarked numbers belong to inactive results. Calls of active or inactive are those of the source. Calls follow the shape of the dose curve; as a rule, active = well fitted activation curve with a large enough effect; inconclusive = small, poorly fitted or top-dose-only effect; inactive = flat fitted curve, though single readings scatter.
Potency is read from the fitted curve at half-maximal effect.

Thyrotropin-releasing hormone receptor (Homo sapiens), sequence (P34981 whole entry, looked up): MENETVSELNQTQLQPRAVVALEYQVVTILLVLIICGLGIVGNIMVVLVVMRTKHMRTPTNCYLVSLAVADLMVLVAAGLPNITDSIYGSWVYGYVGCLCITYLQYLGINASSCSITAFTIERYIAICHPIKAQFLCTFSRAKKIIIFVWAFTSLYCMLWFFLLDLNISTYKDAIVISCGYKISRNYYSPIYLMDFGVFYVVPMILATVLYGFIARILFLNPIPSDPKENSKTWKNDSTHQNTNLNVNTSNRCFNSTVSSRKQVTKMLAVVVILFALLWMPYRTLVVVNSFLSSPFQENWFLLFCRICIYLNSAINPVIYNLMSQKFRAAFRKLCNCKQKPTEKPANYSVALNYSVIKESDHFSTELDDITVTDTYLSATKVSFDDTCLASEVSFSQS

This test has as its target Thyrotropin-releasing hormone receptor (Homo sapiens) (UniProt P34981). The test is described as follows: qHTS for Small Molecule Agonists and Allosteric Enhancers of Human TRH Receptor: Confirmation Screen for Agonists. Also: nearly all actives have a fitted effect of over 75% in size. As to activation: 0% is about no effect. The conditions noted are these: TRHR-expressing cells, agonist activation read-out; series mostly up to 46.1 µM; activation: at the top concentration. From the text: NIH Chemical Genomics Center [NCGC]
NIH Molecular Libraries Probe Centers Network [MLPCN]
Assay Submitter (PI): Marvin Gershengorn
This project aims to identify small drug-like molecules that activate (agonists) the thyrotropin releasing hormone (TRH) receptor (TRHR) or enhance its TRH-stimulated activity (allosteric enhancers). TRHR, a drug-accessible cell surface receptor expressed in specific brain regions, and its ligand TRH have been implicated in several central nervous system disorders, including depression and anxiety. Small molecule TRHR agonists or allosteric enhancers that are metabolically stable and able to cross the blood-brain barrier might serve as probes to elucidate the roles of brain TRH receptors in animal models, and might be valuable as lead compounds for the development of drugs to treat patients with central nervous system disorders.
Upon TRHR-Gq activation in TRHR cells, intracellular calcium is released from stores in the endoplasmic reticulum.
For the HTS assay freshly prepared cells are plated at a density of 2000/well in 3 ul of complete DMEM medium containing 10% serum in 1536-well plates and cultured over night at 37 C in a humidified incubator with 5% CO2. The next day, 2 ul of a no wash calcium dye (ABD Bioquest) was added to the cells and plates were incubated at room temperature for 1 hour. For the assay, assay plates were loaded into the FDSS kinetic plate reader. A 10 cycle (1 second/cycle) baseline measurement is taken and then the FDSS online 1536 pintool delivers 23 nl of compound library (as well as TRH controls) to the plate. The plate is measured for kinetically at 1 cycle/sec for 180 seconds and is considered to be the agonist portion of the assay (eg, compounds which activate a positive calcium response during this portion are flagged as potential agonists). Following the 180 second read, 1 ul of either an EC20 (positive modulation assay) is delivered by an onboard pipette head. Measurements are taken kinetically for an additional 180 seconds.
TRHR FDSS Screening Protocol
1. Reagent, 3 uL 2000 cells/well 1536 TC treated Black plate in media containing 10% FCS
2. Time, 18 hours, 33.5C 5% CO2 (cells grown at 37C)
3. Reagent, 2 uL ABD fluo-8 Ca dye
4. Time, 30 min-1.5hrs hours, Room temp (6 plates/batch)
5. Detector, EX 480/EM 530C, FDSS 10 cycles baseline (1sec/cycle)
6. Compound, 23 nL of stock solution from library
7. Detector, EX 480/EM 530C, FDSS 230 cycles (1sec/cycle) Agonist mode
8. Compound, 1 ul EC20 of TRH made up in HEPES HBSS, 10 nM final
9. Detector, EX 480/EM 530C, FDSS 100 cycles (1sec/cycle) Potentiator mode
Background: Quantitative high-throughput screening tests each substance at several concentrations.
For `O=C1C(=O)N(CCCO)C(c2ccccc2)/C1=C(\O)c1ccc(Br)cc1` (stereo not given), the “activation” value is -0.674%.

For the compound `CC1=C(C)CC(C(=O)NC(C)CCc2ccccc2)C(C(=O)O)C1` (stereo not given), the “activation” value was -0.557%.

Consider `Cc1ccc(Cl)c(OCC(=O)N2CCc3ccccc3C2)c1`, for which the “activation” value was 1.54%.

On to `Cc1csc(CN(C)C(=O)CC2C(=O)NCCN2CC(C)(C)C)n1` (stereo not given), for which the “activation” value is 0.768%.

As to `Cc1cc(C(=O)CCl)c(C)n1CC1COc2ccccc2O1` (stereo not given), the “activation” value was -0.57%.

Take `c1cnc(N2CCN(c3ccc4ccccc4n3)CC2)nc1`: the “activation” value was -0.415%.

Regarding `C/C(=C\c1ccco1)CN1CCC(N2CCC(C(=O)N3CCOCC3)CC2)CC1`, the “activation” value is 1.27%.

Turning to `NC(N)=Nc1nc(-c2ccccc2)c2cc(Cl)ccc2n1`, the “activation” value was -0.768%.

Consider `Cn1cccc1C1(C(F)(F)F)NCCNC1=O` (stereo not given), for which the “activation” value is -0.557%.

With `CSc1nnnn1-c1c(C)cc(C)cc1C`, the “activation” value is 2.69%.

Take `N#Cc1ccc(Oc2cc(C(F)(F)F)nc(-c3ccccn3)n2)cc1`: the “activation” value was 0.518%.

Regarding `CCOc1ncccc1C(=O)OCC(=O)N1c2ccccc2CC1C` (stereo not given), the “activation” value was -0.311%.

For `CCc1ccccc1NC(=O)/C(=C/c1ccccc1)c1ccccc1`, the “activation” value is 2.38%.

Consider `COc1cc(C2C3=C(CCCC3=O)OC3=C2C(=O)CCC3)ccc1OCC(=O)Nc1ccccc1`, for which the “activation” value is 1.24%.

In the case of `COc1ccc(CCn2ccc(O)c(Cc3ccc(Cl)cc3Cl)c2=O)cc1OC`, the “activation” value was -0.71%.

As for `Cc1cccn2c(=O)c3cc(C(=O)NC4CCCCC4)sc3nc12`, the “activation” value was -0.406%.

Take `COc1ccc(OCc2n[nH]c(=S)n2N)cc1`: the “activation” value was 5.54%.

As to `Cc1c(/C=N\NC(=O)c2cc3ccccc3o2)c2ccccc2n1C`, the “activation” value was 1.06%.

On to `CC1(C)Cc2c(cnn2-c2cccc(F)c2)C(NC(=O)c2cc[n+]([O-])cc2)C1` (stereo not given), for which the “activation” value was -0.329%.

In the case of `O=C(/C=C/c1ccc(N2CCOCC2)cc1)c1ccccc1`, the Potency was 20.6 µM (active).

In the case of `Cc1cc(S(=O)(=O)c2cc3ccc(O)c(C)c3oc2=O)ccc1F`, the Potency was 20.6 µM (active).

Regarding `CC(C)c1nnc(NC(=O)CCC(=O)N2CCN(c3cccc(Cl)c3)CC2)s1`, the “activation” value is 0.507%.

For the compound `CC(=O)N1CCN(CC(=O)Nc2ccc(C)c(F)c2)CC1`, the “activation” value is 0.713%.

As for `CN(C(=O)CSc1nnc(Nc2ccccc2)s1)C1CCS(=O)(=O)C1` (stereo not given), the “activation” value is 1.65%.

Consider `C/C(=N/OC(=O)c1ccc(Br)cc1)c1ccc(C)cc1`, for which the “activation” value is 0.726%.

With `COc1cc(/C=C(\C#N)c2nc3ccccc3[nH]2)ccc1O`, the Potency is 20.6 µM (active).

On to `CCc1nnc(NC(=O)[C@@H](NC(=O)c2cccc(C)c2)C(C)C)s1`, for which the “activation” value was 0.557%.

As for `O=C(Nc1ccccc1)c1cccnc1Nc1ccccc1`, the “activation” value is 0.548%.

As for `NS(=O)(=O)c1cccc(NC(=O)CSc2nc3ccccc3n2-c2ccccc2)c1`, the “activation” value is 1.92%.

Consider `CCOc1cc(CN2CCCC(CO)(Cc3ccc(F)cc3F)C2)ccc1OC` (stereo not given), for which the “activation” value is 7.9%.

Consider `COC(=O)c1cc(N2CCNCC2)nc2ccccc12`, for which the “activation” value is -0.329%.

For the compound `CC(=O)n1c(C=Nc2ccccc2)c(O)c2ccccc21`, the Potency is 20.6 µM (active).

In the case of `O=c1o[nH]c(-c2ccccc2)c1N=Nc1c(F)cccc1Cl`, the “activation” value was 1.97%.

With `O=c1[nH]c2cccnc2n(CCNc2ncc(C(F)(F)F)cc2Cl)c1=O`, the “activation” value is -0.203%.

Turning to `O=C(CN1C(=O)c2cccc3cccc1c23)Nc1ccccc1`, the “activation” value was -0.467%.

Take `Cc1ccc(-c2cn(S(=O)(=O)c3cccc([N+](=O)[O-])c3)nc2N)cc1`: the “activation” value is -0.713%.

Turning to `CCOC(=O)C1=C(O)/C(=C/c2cc(C)n(-c3ccccc3)c2C)N=C1C`, the “activation” value is 0.557%.

As to `Cc1nn(Cc2ccccc2)c(C)c1C(=O)N1CCN(CC(=O)Nc2ccccc2Cl)CC1`, the “activation” value is 2.59%.

Turning to `COc1ccc(Cl)cc1NC(=O)CN(C)Cc1ccc(OC)c(OC)c1`, the “activation” value was 2.33%.

On to `CC(=O)c1cc(NC(=O)c2ccccc2)c(=O)oc1/C=C/N(C)C`, for which the Potency is 20.6 µM (active).
